Screening data deposited in PubChem by National Center for Advancing Translational Sciences (NCATS).
The list is not random: actives were taken first. Their share in the collection is about 19%.
TDP1 cell CPT: DT40-hTDP1 cell growth loss with CPT; chicken DT40 Tdp1-/-;hTDP1 cells + 20 nM CPT, ATP luminescence, 48 h; Potency, µM (doses to about 46.2 µM), most hits filed as inhibitors; 12% of 420,000 active; further: nearly all actives have a fitted effect of over 55% in size
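Cell growth measured by CellTiter-Glo luminescence after a minimum 48 h, 37 C compound exposure with 20 nM CPT in Tdp1-knockout DT40 cells stably expressing hTDP1, seeded 400/well; qHTS titration format.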
TGFb inhibitor: blocks TGF-b signaling; HepG2 CAGA-GFP TGF-b/SMAD3 reporter, GFP fluorescence, 18 h; TGF-beta stimulated, 500 pg/mL final; Potency, µM (titrated, usually from 46.1 µM), actives largely listed as inhibitors; 1.2% of 410,000 active; AID 588855; further: nearly all actives have a fitted effect of over 65% in size
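Inhibition was scored as loss of TGF-beta-induced (500 pg/mL final, 18 hours, 37 degrees C) GFP in HEPG2 cells carrying a CAGA-GFP reporter, in DMEM with 1% FBS. Well GFP was summed per cell; Activity was normalised to unstimulated and stimulated DMSO wells, then concentration-response fitting.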
DT40 TDP1 no CPT: qHTS for Inhibitors of human tyrosyl-DNA phosphodiesterase 1 (TDP1): qHTS in cells in absence of CPT | DT40 Tdp1-/- hTDP1 cells, no CPT, ATP luminescence, 48 h | Potency, µM (titrated, usually from 46.2 µM), usual class: inhibitors | 15% of 420,000 active; further: nearly all actives have a fitted effect of over 55% in size
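Compound effects on proliferation are scored in DT40 Tdp1-/-;hTDP1 cells in the absence of CPT. ATP levels (CellTiter-Glo luminescence) are recorded after a ≥48 hr, 37 °C incubation.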
IL1B secr inh: inhibitors of inflammasome signaling (IL-1 beta secretion); THP-1 LPS/ATP IL-1B secretion, AlphaLISA, 16 h; stronger effect = lower value; activity change, % at 57.5 µM; 4.7% of 360,000 active; in the data active means activity change below about -50%; inconclusive means mostly about -30% to -49%
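THP-1 cells pretreated 1 hr with compounds (up to 57.5 uM final), then stimulated with LPS (250 ng/mL final) plus ATP (1.25 mM final); secreted IL-1B measured by AlphaLISA after 16 hr, decreased signal indicating inhibition.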
S-ASM inh: blocks human secretory acid sphingomyelinase; 0.006% of 340,000 active; Potency, µM (top dose mostly 57.5 µM), most hits filed as inhibitors; P17405; placental ASM, HMU-PC fluorogenic substrate, 60 min
Target sequence (P17405 47-631 limits assumed): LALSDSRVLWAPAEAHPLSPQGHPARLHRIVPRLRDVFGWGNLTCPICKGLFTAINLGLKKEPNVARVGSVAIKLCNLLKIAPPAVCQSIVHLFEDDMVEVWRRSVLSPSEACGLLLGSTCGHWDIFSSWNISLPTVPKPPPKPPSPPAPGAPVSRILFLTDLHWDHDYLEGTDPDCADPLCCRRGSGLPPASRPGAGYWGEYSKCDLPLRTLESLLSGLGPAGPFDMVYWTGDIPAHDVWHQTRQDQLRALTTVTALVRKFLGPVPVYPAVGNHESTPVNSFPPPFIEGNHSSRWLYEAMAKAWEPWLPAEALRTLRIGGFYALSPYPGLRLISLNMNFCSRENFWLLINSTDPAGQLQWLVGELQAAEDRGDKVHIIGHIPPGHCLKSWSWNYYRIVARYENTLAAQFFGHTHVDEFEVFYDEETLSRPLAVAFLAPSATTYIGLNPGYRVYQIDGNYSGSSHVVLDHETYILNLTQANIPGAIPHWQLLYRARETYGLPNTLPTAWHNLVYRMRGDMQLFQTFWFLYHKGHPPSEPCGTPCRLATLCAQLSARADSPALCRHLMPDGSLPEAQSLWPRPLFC
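qHTS format. ASM enzyme prepared from human placenta hydrolyses the fluorogenic substrate HMU-PC0 (9 uM final) over 60 min at 37 °C after a 10 min compound preincubation.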
HepG2 tox: HepG2 cytotoxicity, counter-screen for TGF-b inhibitors; Potency, µM (top dose mostly 46.1 µM), usual class: cytotoxic; 0.76% of 410,000 active; HepG2 CAGA-GFP viability, ATP luminescence, 18 h
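CellTiter-Glo luminescence gave cytotoxicity after 18 hours at 37 degrees C. The cells were HepG2 CAGA-GFP in 1% FBS DMEM, stimulated with 500 pg/mL TGF-beta after compound addition. %Activity was normalised to no-cell wells (complete cell-killing) and DMSO (no toxicity), and curves were fitted and classified.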
Numbers stand for hits; n = inactive; u = inconclusive; x = not tested or not shown; [ ] = dose if it differs, or a comment. Unless noted, the call rests on the fitted dose curve; in most records, active means well fitted curve in the direction sought with a large enough effect; inconclusive means small, poorly fitted or top-dose-only effect, or another doubt; inactive means no such curve, though single readings can be large; an effect the other way counts as inactive or inconclusive.

SMILES | TDP1 cell CPT | TGFb inhibitor | DT40 TDP1 no CPT | IL1B secr inh | S-ASM inh | HepG2 tox
COc1ccc(CNC(=O)C2(CC3CC(c4ccccc4)=NO3)CCN(C(=O)CCCCCBr)CC2)cc1 (stereo unspecified) | 9.2µM | n | u | n | n | n
COc1ccc(C(=O)CC(Sc2ccccc2N)c2ccc(OC)cc2)cc1 (stereo unspecified) | u | u | u | n | x | n
CN1CCN(C2Cc3cc(Cl)ccc3Sc3cc(F)ccc32)CC1 (stereo unspecified) | u | u | u | -94 | n | n
CC(=O)Nc1ccc(NC(=O)/C=C/c2ccc3c(c2)OCO3)cc1 | n | n | n | n | n | n
O=C(Cc1cccs1)Nc1ccc(Cl)cc1 | n | n | u | n | n | n
CCN(CC)CCCNC(=O)C1CCN(S(C)(=O)=O)CC1 | n | n | n | x | x | n
CC(C)(C)c1ccc(O)c(O)c1 | 34µM | n | u | -81 | n | n
O=C(Nc1ccc(N2CCCCC2)cc1)c1ccc(F)cc1F | n | n | n | n | n | n
Cc1ccc2c(c1)nnn2C1CCN(CC(=O)N(c2ccccc2)c2ccccc2)CC1 | 13µM | u | 13µM | u | n | n
O=C(c1ccoc1)N1CCN(c2cc(-c3cccc(F)c3)nc3cc(-c4cccc(Cl)c4)nn23)CC1 | 7.3µM | n | 4.6µM | n | x | n
COc1cccc(C(=O)N(Cc2ccc3c(c2)OCO3)Cc2nc3ccccc3c(=O)[nH]2)c1 | u | n | n | n | n | n
Cc1cccc(C)c1OCC(=O)Nc1cccc(NC(=O)c2ccco2)c1 | u | u | u | n | n | n
CCOC(=O)CC1(C)Oc2ccccc2N1S(=O)(=O)c1ccc(C)cc1 (stereo unspecified) | 21µM | x | u | n | x | x
Cc1ccc(C(=O)N2CCNC(=O)C2CC(=O)Nc2ccc(F)cc2)cc1C (stereo unspecified) | n | n | n | n | n | n
COc1cccc(OCc2cc(C(=O)N3CCN(C(C)=O)CC3)no2)c1 | n | n | n | n | n | n
C[N+]1(CC(=O)OCCCC2CCCCC2)CCCC1 | n | n | 21µM | n | n | n
Cc1cc(C)nc(Nc2nc(C(N)Cc3ccc(C(F)(F)F)cc3)cs2)n1 (stereo unspecified) | 6.5µM | u | 6.5µM | -81 | x | 22µM
O=C(COc1ccc(Cl)cc1Cl)N(Cc1ccco1)C1CCS(=O)(=O)C1 (stereo unspecified) | n | n | n | n | n | n
Cc1ccc(C(=O)Nc2cccc(C(F)(F)F)c2)cc1Nc1ncnc2nc[nH]c12 | 26µM | n | 21µM | n | x | n
COc1cccc(C(NC(C)=O)c2nc(-c3ccccc3C)cs2)c1 (stereo unspecified) | n | n | u | n | x | n
COc1ccccc1NC(=O)C1CCN(S(=O)(=O)c2cccs2)CC1 | n | n | n | n | n | n
COc1ccc(NC(=O)c2cc3c(Cl)nc4ccccc4c3s2)cc1OC | u | n | 20.6µM | n | n | n
CC(C)c1ccc(OCC(=O)N(c2ccccn2)C2CCCCC2)cc1 | u | n | 14.6µM | n | n | n
CCOC(=O)c1cc(-c2ccc(F)cc2)n(CCC(=O)Nc2nc3ccc(OC)cc3s2)c1C | 18µM | u | 16µM | x | x | n
O=C(NC1CCCC1)C(c1ccccc1)N(Cc1cccnc1)C(=O)Cc1cccs1 (stereo unspecified) | n | n | n | n | n | n
SMILES | TDP1 cell CPT | TGFb inhibitor | DT40 TDP1 no CPT | IL1B secr inh | S-ASM inh | HepG2 tox
COc1cccc(C2C(C(=O)Nc3ccccc3)=C(C)Nc3nc(-c4ccccc4)nn32)c1OC (stereo unspecified) | 16µM | u | u | x | x | n
COc1ccccc1C(=O)Nc1ccccc1OCc1cc(=O)n2c(C)csc2n1 | u | n | 16µM | x | x | n
O=C(CCN1C(=O)/C(=C/c2ccccc2)SC1=S)NCCCN1CCOCC1 | u | n | u | -58.9 | n | n
CCN(CC(=O)Nc1ccc2c(c1)OCCO2)S(=O)(=O)c1ccccc1 | n | n | n | n | n | n
N#Cc1c(NC(=O)/C=C/C(=O)O)sc2c1CCN(Cc1ccccc1)C2 | n | n | u | n | n | n
CCc1nc2ccc(C(=O)Nc3cc(-c4ccccc4)ccc3OC)cn2c1N(CC)Cc1cccc(Br)c1 | u | n | u | u | x | n
CCCc1nc2ccc(C)cn2c1Cc1cccc(Cl)c1 | u | u | 16µM | n | x | n
CCOC(=O)C1CN(S(=O)(=O)c2ccc(C)cc2)c2cc(S(=O)(=O)CC)ccc2O1 (stereo unspecified) | n | n | n | n | n | n
CC(C)Cc1ccc(CN2CCCC(NC(=O)c3nn(C)c(=O)c4ccccc34)C2)cc1 (stereo unspecified) | u | u | u | n | n | n
Cc1c(C(=O)N2CCCCC2)c(S(=O)(=O)N2c3ccccc3CC2C)c(C)n1C (stereo unspecified) | u | n | n | n | n | n
CCC(CC)C(=O)c1c[nH]c(C(=O)NCc2ccccc2OC)c1 | 21µM | n | u | n | n | n
COc1ccc(N2CCN(C(=O)c3cn(C)c(=O)c4c3c3ccccc3n4C)CC2)cc1 | u | n | 15µM | n | u | n
COc1ccc2cc(CNCc3ccccc3Cl)c(N3CCCC(CO)C3)nc2c1 (stereo unspecified) | n[9.04 µM] | x | u | x | x | x
Cc1ccc(-c2cc(Cc3ccccn3)c(=O)[nH]n2)cc1 | n | n | n | n | n | n
CCN(C)C1CN(Cc2cn(Cc3ccccc3)nn2)S(=O)(=O)C1 (stereo unspecified) | n | x | n | n | x | x
Cc1nn(S(=O)(=O)c2ccc(Cl)cc2)c(C)c1Sc1ccc([N+](=O)[O-])cc1 | 16.4µM | u | 16.4µM | n | n | n
Cc1ccc(OCCCC(=O)N(C)CC(=O)Nc2ccccc2Cl)cc1 | n | n | n | n | n | n
CCOc1ccc(Oc2nc(NC)nc(N3CCOCC3)n2)nn1 | n | n | n | x | x | n
